# Source: PubChem BioAssay (NCI)
# Compounds without any hit were thinned out: in the full panel of roughly 83,000, 20% have a hit.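 Cells were grown in 96-well plates and exposed to the test compound at a single concentration for 48 hours; results are reported as percent growth, with values below 10 considered active.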 Values without a mark were called inactive. The source made the active and inactive calls.
# Experiments:
# Assay in all cases: NCI-60 one-dose screen, 48 h (100 = growth as untreated, 0 = no growth, -100 = all killed)
# Details in all cases: 10 µM unless noted
# SK-MEL-2 melanoma = system: SK-MEL-2 melanoma
# EKVX NSCLC = system: EKVX NSCLC
# SN12C renal = system: SN12C renal
# UO-31 renal = system: UO-31 renal
# TK-10 renal = system: TK-10 renal
# ACHN renal = system: ACHN renal
# CAKI-1 renal = system: CAKI-1 renal
# A498 renal = system: A498 renal
# CCRF-CEM leukemia = system: CCRF-CEM leukemia
# MOLT-4 leukemia = system: MOLT-4 leukemia
SMILES,growth (SK-MEL-2 melanoma),growth (EKVX NSCLC),growth (SN12C renal),growth (UO-31 renal),growth (TK-10 renal),growth (ACHN renal),growth (CAKI-1 renal),growth (A498 renal),growth (CCRF-CEM leukemia),growth (MOLT-4 leukemia)
COc1cccc2c1C(=O)c1c(O)c3c(c(O)c1C2=O)CC(O)(/C(C)=N/NC(=O)CCCCC(=O)N/N=C(\C)C1(O)Cc2c(O)c4c(c(O)c2C(OC2CC(N)C(O)C(C)O2)C1)C(=O)c1c(OC)cccc1C4=O)CC3OC1CC(N)C(O)C(C)O1 (stereo not given),-56.9% [5 µM] (active),-16.2% [5 µM] (active),-2.85% [5 µM] (active),-16.9% [5 µM] (active),-29.5% [5 µM] (active),-33.6% [5 µM] (active),-40% [5 µM] (active),-84.5% [5 µM] (active),-26.4% [5 µM] (active),-46.8% [5 µM] (active)
COc1ccc(-c2[nH]c(=S)n(C(CC3(C)NCC(=O)N3n3c(-c4ccccc4)cc(C)nc3=S)c3ccc(OC)cc3)c(=O)c2Br)cc1 (stereo not given),73.5%,60.5%,65.5%,38.6%,63.5%,67.5%,31.4%,-10.4% (active),57.5%,54.6%
COc1ccc2c(c1)[nH]c(=O)c1c3cccnc3cn21,68.9%,63.2%,13.4%,41%,61.8%,30.5%,-14.4% (active),-3.48% (active),23.1%,25.1%
COc1ccc(OC)c(-c2c(C#N)c(-c3ccc(Cl)cc3)nc3c2c(-c2ccccc2)nn3-c2ccccc2)c1,102%,102%,95%,81.4%,103%,102%,67.9%,113%,98.8%,86.1%
O=C1NC(=Nc2ccc(Cl)cc2)S/C1=C\c1cn(-c2ccccc2)nc1-c1ccccc1,103%,85.3%,79.3%,87.2%,60.9%,91.9%,94.7%,79.7%,60.6%,81.7%
NC(=S)N/N=C/Cc1ccccc1,106%,89.1%,102%,64.4%,107%,102%,116%,99.8%,69.9%,78.7%
O=c1[nH]c2ccccc2n1C1CCN(CCOc2ccccc2)CC1,83.3%,99.7%,97.3%,64.6%,98.7%,90.9%,98.8%,63.7%,74.3%,86.4%
Nc1ccc2c(c1)c(N)nn2C(=O)Nc1ccc(Cc2ccccc2)cc1,73.7%,82.3%,61.1%,39.3%,88.3%,48.9%,38.9%,103%,55.5%,27.8%
Cc1ccc(/C=C/c2c(C(=O)/C=C/c3ccc(Cl)cc3)c(C)nc3ccccc23)cc1,8.94% (active),17.6%,-49.2% (active),-74.7% (active),26.5%,-64.6% (active),-4.17% (active),-16.1% (active),4.53% (active),0.928% (active)
CCN(CC)CCCC(C)Nc1c2ccc(Cl)cc2nc2ccc(O)cc12 (stereo not given),52.6%,48.6%,30.8%,34.4%,55%,24.2%,70.9%,90.7%,48.3%,7.11% (active)
COc1ccc(/C=C/c2c(C(=O)/C=C/c3ccc(F)cc3)c(C)nc3ccccc23)cc1,81.3%,63.1%,45.2%,45.6%,110%,49.2%,54.6%,77.2%,9.18% (active),5.98% (active)
COc1ccc(NC(=O)CSc2nc(C)c(C(C)=O)n2-c2ccc(Cl)cc2)cc1,102%,95.5%,92.5%,102%,125%,99%,97.8%,75.6%,108%,91%
N=C1CCC(=N)c2c1c(O)c1ccccc1c2O,117%,82.1%,105%,101%,127%,87%,56%,100%,98.4%,81.1%
CC1=C(SCCC(=O)OC(C[Se]C2=C(C)C(=O)c3ccccc3C2=O)C(=O)NCCCCCC(=O)OCc2ccccc2)C(=O)c2ccccc2C1=O (stereo not given),23.3%,55.8%,38.4%,25.3%,114%,36.4%,90.8%,70.8%,10.8%,10.9%
Cc1nn(-c2ccccc2)c(Oc2ccc(Cl)cc2)c1/C=N\N=c1/sc2ccccc2n1C,78.1%,85.5%,88.4%,62.1%,117%,93.9%,81.3%,92.2%,86.8%,74.1%
O=C(CCCCCCSc1nc(-c2ccccc2)cc(-c2ccc(Cl)cc2)n1)NO,81.3%,44.5%,20.7%,-2.31% (active),21.1%,4.89% (active),-7.71% (active),24.2%,0.872% (active),1.04% (active)
COc1nc(N(C)O)nc(N(C)O)n1,70.9%,31.2%,42.5%,36.9%,32.5%,11.2%,36.3%,76.7%,14.4%,35.7%
O=C1/C(=C/c2ccccc2)CCc2nc3ccccc3c(/C=C/c3ccc(Cl)cc3)c21,93.7%,79%,83.5%,69.1%,145%,97.3%,83.7%,92.1%,84.1%,80.3%
Clc1cccc(Cl)c1C(Nc1nc2ccccc2s1)Nc1nc2ccccc2s1,76%,97.1%,108%,75%,114%,89.3%,108%,112%,81.7%,89.5%
COc1ccc(-c2nc(SCCC(C)C)nc(N/N=C\c3ccccc3O)c2C#N)cc1,103%,101%,81.2%,86.7%,101%,73.5%,73.9%,95.8%,66.3%,90.2%
Cc1ccc(Nc2ccc(Nc3ccc(C)cc3)c3c2C(=O)c2cccc(O)c2C3=O)cc1,65.5%,91.6%,98%,64.7%,137%,91%,104%,116%,93.2%,104%
Cc1ccc(-n2nc3c(c(C#N)c2=O)CC(c2ccccc2Cl)C([N+](=O)[O-])=C3O)cc1 (stereo not given),99.2%,90.2%,108%,78.4%,123%,100%,84%,85.9%,84.3%,77.1%
O=c1c2cc(F)ccc2sc2c(NCCCN3CCCC3)nc3ccccc3c12,85.4%,53.5%,42.3%,15.1%,57.9%,41.8%,30.4%,46.6%,29%,-14.5% (active)
OC(COc1ccccc1Cl)COc1ccccc1Cl,107%,106%,97%,82.1%,102%,97.3%,106%,85.2%,-46.3% (active),92.3%
Cc1ccc(-c2cc(-c3cccnc3)[nH]c(=O)c2C#N)cc1,120%,101%,104%,84.1%,116%,103%,87%,82.4%,101%,115%
CCOC(=O)c1csc(NC(=O)COc2cccc(/C=C3\Oc4cc(OC)ccc4C3=O)c2)n1,83.5%,98.6%,109%,-38.8% (active),125%,95.5%,92.3%,108%,62.3%,65.1%
O=C(CSc1nnc(-c2ccc(NC(=O)c3cccnc3)cc2)o1)Nc1cccc(Br)c1,96.5%,88.3%,51.1%,95.9%,121%,99.2%,82.6%,96.2%,72.2%,84.5%
